# From PubChem BioAssay AID1159580 (chemical genetic matrix, 2015)
# Among all 5,500 compounds or so, about 2,000 (36%) were called active. About 18% were inconclusive and are not listed. Some of the results follow. Values without a mark were called inactive. Cut-off read from the data, not from the text of the source: active = normalized growth mostly below about 0.91 (no sharp cut-off); inconclusive = no clear call, values can overlap the other calls; inactive = mostly above about 0.92.
# Assay: chemical genetic growth profiling, strain panel (AID 1159580);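 note: tested at 20 µM; growth read once vehicle control cultures reached saturation at 30 °C; 1 = growth at the plate median or of vehicle wells; lower values mean less growth of the strain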
# Conditions: growth OD
structure (smiles),measurement,setting,value
Nc1c2ccccc2nc2ccccc12 (tested in a mixture with another compound),normalized growth,"S. cerevisiae deletion strains, locus YKL009W, strain mrt4, hits give low values",0.811 (active)
same,normalized growth,"S. cerevisiae deletion strains, locus YKL068W, hits give low values",0.969
same,normalized growth,"S. cerevisiae deletion strains, locus YKL085W, strain MDH1 (second series), hits give low values",0.899 (active)
same,normalized growth,"S. cerevisiae deletion strains, locus YKL085W, strain MDH1, hits give low values",0.899 (active)
same,normalized growth,"S. cerevisiae deletion strains, locus YKL160W, strain elf1, hits give low values",0.597 (active)
same,normalized growth,"S. cerevisiae deletion strains, locus YKL190W, strain CNB1, hits give low values",0.717 (active)
same,normalized growth,"S. cerevisiae deletion strains, locus YKR001C, strain vps1, hits give low values",0.292 (active)
same,normalized growth,"S. cerevisiae deletion strains, locus YKR026C, strain gcn3, hits give low values",0.957
same,normalized growth,"S. cerevisiae deletion strains, locus YKR091W, strain srl3, hits give low values",0.95
same,normalized growth,"S. cerevisiae deletion strains, locus YLL001W, strain dnm1, hits give low values",0.603 (active)
same,normalized growth,"S. cerevisiae deletion strains, locus YLL026W, hits give low values",0.707 (active)
same,normalized growth,"S. cerevisiae deletion strains, locus YLL041C, strain sdh2, hits give low values",0.897 (active)
same,normalized growth,"S. cerevisiae deletion strains, locus YLR027C, strain aat2, hits give low values",0.604 (active)
same,normalized growth,"S. cerevisiae deletion strains, locus YLR039C, strain RIC1, hits give low values",0.601 (active)
same,normalized growth,"S. cerevisiae deletion strains, locus YLR058C, strain SHM2, hits give low values",0.538 (active)
same,normalized growth,"S. cerevisiae deletion strains, locus YLR102C, strain apc9, hits give low values",0.943
same,normalized growth,"S. cerevisiae deletion strains, locus YLR113W, strain HOG1, hits give low values",0.506 (active)
same,normalized growth,"S. cerevisiae deletion strains, locus YLR221C, strain rsa3, hits give low values",0.634 (active)
same,normalized growth,"S. cerevisiae deletion strains, locus YLR258W, strain gsy2, hits give low values",0.603 (active)
same,normalized growth,"S. cerevisiae deletion strains, locus YLR262C, strain YPT6 (second series), hits give low values",0.573 (active)
same,normalized growth,"S. cerevisiae deletion strains, locus YLR262C, strain YPT6, hits give low values",0.604 (active)
same,normalized growth,"S. cerevisiae deletion strains, locus YLR268W, strain sec22, hits give low values",0.622 (active)
same,normalized growth,"S. cerevisiae deletion strains, locus YLR320W, strain mms22, hits give low values",0.507 (active)
same,normalized growth,"S. cerevisiae deletion strains, locus YLR330W, strain CHS5, hits give low values",0.826 (active)
same,normalized growth,"S. cerevisiae deletion strains, locus YLR342W, strain FKS1 (second series), hits give low values",0.662 (active)
same,normalized growth,"S. cerevisiae deletion strains, locus YLR342W, strain FKS1, hits give low values",0.945
same,normalized growth,"S. cerevisiae deletion strains, locus YLR357W, strain rsc2, hits give low values",1.11
same,normalized growth,"S. cerevisiae deletion strains, locus YLR370C, strain arc18, hits give low values",0.803 (active)
same,normalized growth,"S. cerevisiae deletion strains, locus YLR371W, strain rom2, hits give low values",0.98
same,normalized growth,"S. cerevisiae deletion strains, locus YLR384C, strain iki3, hits give low values",0.932
same,normalized growth,"S. cerevisiae deletion strains, locus YLR418C, strain cdc73, hits give low values",0.723 (active)
same,normalized growth,"S. cerevisiae deletion strains, locus YML016C, strain PPZ1, hits give low values",0.714 (active)
same,normalized growth,"S. cerevisiae deletion strains, locus YML032C, strain rad52, hits give low values",0.37 (active)
same,normalized growth,"S. cerevisiae deletion strains, locus YML120C, strain ndi1, hits give low values",0.439 (active)
same,normalized growth,"S. cerevisiae deletion strains, locus YML124C, strain tub3, hits give low values",0.84 (active)
same,normalized growth,"S. cerevisiae deletion strains, locus YMR058W, strain fet3, hits give low values",0.69 (active)
same,normalized growth,"S. cerevisiae deletion strains, locus YMR078C, strain ctf18, hits give low values",0.642 (active)
same,normalized growth,"S. cerevisiae deletion strains, locus YMR125W, strain sto1, hits give low values",0.963
same,normalized growth,"S. cerevisiae deletion strains, locus YMR129W, hits give low values",0.844 (active)
same,normalized growth,"S. cerevisiae deletion strains, locus YMR205C, strain PFK2, hits give low values",0.669 (active)
same,normalized growth,"S. cerevisiae deletion strains, locus YMR223W, strain ubp8, hits give low values",0.579 (active)
same,normalized growth,"S. cerevisiae deletion strains, locus YMR231W, strain pep5, hits give low values",0.94
same,normalized growth,"S. cerevisiae deletion strains, locus YMR263W, strain SAP30, hits give low values",0.746 (active)
same,normalized growth,"S. cerevisiae deletion strains, locus YMR307W, strain GAS1, hits give low values",0.806
same,normalized growth,"S. cerevisiae deletion strains, locus YNL067W, strain RPL9B, hits give low values",0.477 (active)
same,normalized growth,"S. cerevisiae deletion strains, locus YNL071W, strain lat1, hits give low values",0.958
same,normalized growth,"S. cerevisiae deletion strains, locus YNL128W, strain TEP1, hits give low values",0.76 (active)
same,normalized growth,"S. cerevisiae deletion strains, locus YNL153C, strain GIM3, hits give low values",0.701 (active)
same,normalized growth,"S. cerevisiae deletion strains, locus YNL183C, strain NPR1, hits give low values",0.483 (active)
same,normalized growth,"S. cerevisiae deletion strains, locus YNL209W, strain ssb2, hits give low values",0.729 (active)
same,normalized growth,"S. cerevisiae deletion strains, locus YNL233W, strain BNI4, hits give low values",0.707 (active)
same,normalized growth,"S. cerevisiae deletion strains, locus YNL248C, strain rpa49, hits give low values",0.599 (active)
same,normalized growth,"S. cerevisiae deletion strains, locus YNL250W, strain rad50, hits give low values",0.782 (active)
same,normalized growth,"S. cerevisiae deletion strains, locus YNL271C, strain bni1, hits give low values",0.891 (active)
same,normalized growth,"S. cerevisiae deletion strains, locus YNL298W, strain CLA4, hits give low values",0.858 (active)
same,normalized growth,"S. cerevisiae deletion strains, locus YNL307C, strain MCK1, hits give low values",0.439 (active)
same,normalized growth,"S. cerevisiae deletion strains, locus YNL322C, strain KRE1 (second series), hits give low values",0.981
same,normalized growth,"S. cerevisiae deletion strains, locus YNL322C, strain KRE1, hits give low values",0.771 (active)
same,normalized growth,"S. cerevisiae deletion strains, locus YNR049C, strain mso1, hits give low values",0.899 (active)
same,normalized growth,"S. cerevisiae deletion strains, locus YNR052C, strain pop2, hits give low values",0.732 (active)
same,normalized growth,"S. cerevisiae deletion strains, locus YOL006C, strain TOP1, hits give low values",0.475 (active)
same,normalized growth,"S. cerevisiae deletion strains, locus YOL012C, strain htz1",2.2 [resistant] (active)
same,normalized growth,"S. cerevisiae deletion strains, locus YOL147C, strain pex11, hits give low values",0.832 (active)
same,normalized growth,"S. cerevisiae deletion strains, locus YOR001W, strain rrp6, hits give low values",0.508 (active)
same,normalized growth,"S. cerevisiae deletion strains, locus YOR061W, strain CKA2, hits give low values",0.744 (active)
same,normalized growth,"S. cerevisiae deletion strains, locus YOR069W, strain VPS5, hits give low values",0.825 (active)
same,normalized growth,"S. cerevisiae deletion strains, locus YOR070C, strain gyp1, hits give low values",0.732 (active)
same,normalized growth,"S. cerevisiae deletion strains, locus YOR080W, strain dia2, hits give low values",0.816 (active)
same,normalized growth,"S. cerevisiae deletion strains, locus YOR083W, strain WHI5, hits give low values",0.56 (active)
same,normalized growth,"S. cerevisiae deletion strains, locus YOR106W, strain vam3, hits give low values",0.529 (active)
same,normalized growth,"S. cerevisiae deletion strains, locus YOR136W, strain idh2, hits give low values",0.866 (active)
same,normalized growth,"S. cerevisiae deletion strains, locus YOR144C, strain elg1, hits give low values",0.766 (active)
same,normalized growth,"S. cerevisiae deletion strains, locus YOR184W, strain ser1, hits give low values",0.535 (active)
same,normalized growth,"S. cerevisiae deletion strains, locus YOR231W, strain MKK1, hits give low values",0.41 (active)
same,normalized growth,"S. cerevisiae deletion strains, locus YOR265W, strain rbl2, hits give low values",0.851 (active)
same,normalized growth,"S. cerevisiae deletion strains, locus YOR270C, strain vph1, hits give low values",0.577 (active)
same,normalized growth,"S. cerevisiae deletion strains, locus YOR290C, strain snf2, hits give low values",0.379 (active)
same,normalized growth,"S. cerevisiae deletion strains, locus YOR316C, strain cot1, hits give low values",0.938
same,normalized growth,"S. cerevisiae deletion strains, locus YPL051W, strain arl3, hits give low values",0.628 (active)
same,normalized growth,"S. cerevisiae deletion strains, locus YPL055C, strain LGE1, hits give low values",0.572 (active)
same,normalized growth,"S. cerevisiae deletion strains, locus YPL078C, strain atp4, hits give low values",0.727 (active)
same,normalized growth,"S. cerevisiae deletion strains, locus YPL106C, strain sse1, hits give low values",0.779 (active)
same,normalized growth,"S. cerevisiae deletion strains, locus YPL240C, strain hsp82, hits give low values",0.618 (active)
same,normalized growth,"S. cerevisiae deletion strains, locus YPL241C, strain CIN2, hits give low values",0.935
same,normalized growth,"S. cerevisiae deletion strains, locus YPL256C, strain CLN2, hits give low values",0.499 (active)
same,normalized growth,"S. cerevisiae deletion strains, locus YPR119W, strain clb2, hits give low values",0.85 (active)
same,normalized growth,"S. cerevisiae deletion strains, locus YPR141C, strain kar3, hits give low values",1
same,normalized growth,"S. cerevisiae deletion strains, locus YPR163C, strain tif3, hits give low values",0.964
same,normalized growth,"S. cerevisiae deletion strains, locus YPR167C, strain met16, hits give low values",0.699 (active)
same,normalized growth,"S. cerevisiae deletion strains, strain wtn01, hits give low values",0.549 (active)
same,normalized growth,"S. cerevisiae strains, strain wild type, hits give low values",0.698 (active)
